# Screening data as filed in PubChem BioAssay.
# An excerpt weighted towards active compounds, which were near 5.9% of everything screened.
# TrxR1 substrate = rat thioredoxin reductase 1 substrate activity; Potency, µM (doses to about 114 µM), for inactives: at the top dose activity change, negative = substrate turnover; AID 588456; purified TrxR1 substrate turnover, NADPH consumption readout; 390,000 tested, 0.01% active; O89049; note: potency is the fitted concentration of half-maximal effect; nearly all actives have a fitted effect of over 50% in size
#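 Rat TrxR1, dispensed at 90 nM, was prereduced with 400 uM NADPH (final) for 5 min at ~22 deg C, then incubated with compound 15 min before 400 uM selenite. A first-read NADPH fluorescence drop versus no-compound background flagged substrates.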
# Gal4-VP16 FLuc = counter-screen for ROR gamma inhibitors: Gal4-VP16 reporter; Drosophila S2 Gal4-VP16 UAS-luciferase, luminescence, 20 h; Potency, µM (highest dose often 53.6 µM), inactives show top-dose activity, negative = inhibition, actives largely listed as inhibitors; 310,000 tested, 3.5% active;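 note: Gal4-VP16 expression switched on by copper sulfate through the metallothionein promoter; potency is the fitted concentration of half-maximal effect; nearly all actives have a fitted effect of over 50% in size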
# RORg inh = inhibitors of mouse ROR gamma transcriptional activity; 310,000 tested, 5.4% active; Potency, µM (titrated, usually from 53.6 µM), without a hit: at the top dose activity change, negative = inhibition, most hits filed as inhibitors; Drosophila S2 Gal4-RORgamma UAS-luciferase reporter, 20 h; P51450; note: potency is the fitted concentration of half-maximal effect; nearly all actives have a fitted effect of over 60% in size
#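 ROR gamma transcriptional activity was tracked as Gal4-UAS luciferase output in stably transfected Drosophila Schneider cells, with compound added 1 hr before 700 uM copper sulfate induction and a 20 hr ambient-temperature incubation.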
# GALK inhibitor = blocks human galactokinase activity. P51570. Purified GALK, Kinase-Glo residual ATP luminescence. Potency, µM (doses to about 57.5 µM), for the others: at the highest dose activity change, negative = inhibition, hits mostly inhibitors. 270,000 tested, 0.007% active. AID 1868; note: potency is the fitted concentration of half-maximal effect
# Target sequence (P51570 whole entry, looked up): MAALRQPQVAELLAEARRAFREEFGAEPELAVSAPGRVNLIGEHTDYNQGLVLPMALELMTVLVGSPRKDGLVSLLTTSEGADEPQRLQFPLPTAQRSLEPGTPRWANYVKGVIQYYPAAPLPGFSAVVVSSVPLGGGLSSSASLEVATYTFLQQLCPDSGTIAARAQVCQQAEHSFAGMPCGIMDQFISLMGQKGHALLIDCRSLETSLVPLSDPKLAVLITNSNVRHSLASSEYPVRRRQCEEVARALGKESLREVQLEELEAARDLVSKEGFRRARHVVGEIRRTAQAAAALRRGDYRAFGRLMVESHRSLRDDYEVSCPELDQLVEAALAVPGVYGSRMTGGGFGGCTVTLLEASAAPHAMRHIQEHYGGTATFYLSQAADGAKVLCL
#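 Compounds were pin-transferred into ATP buffer (35 uM final), then GALK plus galactose (5 nM, 100 uM final) was added. After 1 h at room temperature, Kinase-Glo Plus was added and luminescence read after 10 min.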
# rTrxR1 inhibitor = rat TrxR1 inhibition. O89049. recombinant rTrxR1, NADPH fluorescence consumption, selenite substrate. Potency, µM (doses to about 114 µM), inactives show at the top dose activity change, negative = inhibition, actives largely listed as inhibitors. 390,000 tested, 1% active. AID 588453; note: potency is the fitted concentration of half-maximal effect; nearly all actives have a fitted effect of over 65% in size
#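 Rat TrxR1 (90 nM in the dispensed reagent) was pre-reduced with 400 uM NADPH for 5 min at room temperature, then incubated with compound for 15 min. After 400 uM selenite was added, NADPH fluorescence (Ex 340/Em 450 nm) was followed for 8 min.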
# FBPA coupling cs = counter-screen for Giardia aldolase inhibitors: coupling enzyme system; activity change, negative = inhibition, % at 58.2 µM, hits read low; coupling enzyme system counterscreen, AmpLite Red fluorescence; 290,000 tested, 0.67% active; AID 2472; in the data active = activity change below about -30%
#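 Final compound at 57.5 uM, incubated 10 min at RT with coupling enzyme reagent (glyceraldehyde-3-phosphate), then 20 min with substrate and AmpLite Red detection. Fluorescence read at 525/598 nm; tests interference with the coupling assay, not aldolase inhibition.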
# Starred values were filed as active, the others as inactive; ? = inconclusive; . = no result given; [ ] = another dose, or the depositor's remark. Unless noted, calls come from the whole dose curve; as a rule, active = well fitted curve in the direction sought with a large enough effect; inconclusive = small, poorly fitted or top-dose-only effect, or another doubt; inactive = no such curve, though single readings can be large; an effect the other way counts as inactive or inconclusive. % is set by controls: 0 for no effect and ±100 for the full control effect.
SMILES,TrxR1 substrate,Gal4-VP16 FLuc,RORg inh,GALK inhibitor,rTrxR1 inhibitor,FBPA coupling cs
Cc1cc(S(=O)(=O)NCc2ccc(N3CCN(C)CC3)cc2)c(C)s1,-15.0%[57.1 µM],1.8%,0.4%,7.8%,24.6%[57.1 µM],3.4
O=C(Cc1noc2ccccc12)NNC(=S)Nc1ccc(Cl)cc1,-5.7%,-16.6%,11.2µM*,0.0%,-0.5%[57.1 µM],2.5
Cc1nnc(SCC(=O)c2c(N)n(C3CC3)c(=O)[nH]c2=O)n1-c1ccccc1,4.6%,.,.,.,19.1%,.
COc1cccc(NC(=S)Nc2cccnc2)c1,-12.4%,-11.4%,?,1.4%,?,0.5
Cc1ccccc1NC(=O)CCC(=O)N/N=C/c1c[nH]c2ccccc12,-21.6%[57.1 µM],8.7%,-9.8%,5.2%,13.7%[57.1 µM],1.6
COc1ccc(C(=O)N=c2nc3ccccn3s2)cc1,-4.2%,3.98µM*,2.24µM*,4.6%,3.3%,0.6
CC1(C)C=Cc2c(cc3occ(-c4ccc5c(c4)OCO5)c(=O)c3c2O)O1,.,-12.8%,-0.3%,.,.,3.7
CCc1nnc(NC(=O)CSc2nc3cccnc3n2C2CCCCC2)s1,-1.5%,?,10µM*,0.2%,-6.2%,-1.2
C/C=C1\COC(C(=O)NCc2ccccn2)(C(F)(F)F)C=C1C=C(C)C (stereo not drawn),8.8%,-18.8%,?,.,3.98µM*,1.7
CCn1c(SCC(=O)Nc2ccc(N3CCOCC3)cc2)nnc1-c1ccc(OC)cc1,3.3%,?,-1.9%,-0.5%,18.0%,2.7
O=C(NCCN1CCCC1)C1CCC(=O)N(CCCN2CCOCC2)C1 (stereo not drawn),-1.2%,-6.1%,-6.2%,-0.7%,14.6%,.
COc1ccc(CC(=O)N2CCC(c3ccccc3)C2)cc1 (stereo not drawn),2.4%,8.1%,15.9%,-1.2%,6.5%,3.1
COc1ccc(N2CC(C(=O)N/N=C/c3cc([N+](=O)[O-])ccc3O)CC2=O)cc1 (stereo not drawn),-9.7%,17.8µM*,5.62µM*,-2.5%,-0.2%,7.0
O=c1oc2ccc3ccccc3c2cc1-c1nnc(Nc2cc(C(F)(F)F)ccc2Cl)s1,4.8%[57.1 µM],.,.,.,12.1%[57.1 µM],.
CS(=O)(=O)c1ccc(Sc2nc3ccccc3s2)c([N+](=O)[O-])c1,-4.5%,10µM*,11.2µM*,-2.9%,39.8µM*,0.5
O=C(O)C1CCCN1S(=O)(=O)c1ccccc1 (stereo not drawn),2.9%,1.8%,-9.3%,0.4%,9.4%,-0.3
O=C1C=Cc2ccccc2/C1=C/c1[nH]c(=O)[nH]c1O,29.6%,?,6.31µM*,-0.1%,-1.0%[57.1 µM],-9.4
CCCn1c(=O)c(C(=O)NCCc2ccc(OC)c(OC)c2)c(O)c2ccccc21,17.5%,?,11.2µM*,-6.7%,76.0%,1.3
Cc1ccc(OCCn2c(NC(=O)c3ccco3)nc3ccccc32)cc1,-0.7%,2µM*,1.58µM*,-4.3%,-10.6%,-8.6
CCc1ccccc1NC(=O)CN(C)Cc1c(O)ccc2ccccc12,6.1%,?,-31.5%,14.5%,39.8µM*,-13.3
COc1cccc(N2CCN(c3ncnc4c3[nH]c3ccc(F)cc34)CC2C)c1 (stereo not drawn),-0.3%,7.08µM*,?,-5.1%,-15.4%,0.8
O=S(=O)(NCC(c1ccco1)S(=O)(=O)c1cccs1)c1ccc(Cl)cc1 (stereo not drawn),4.5%[57.1 µM],.,.,.,0.631µM*,.
O=C(NCCCCc1ccccc1)c1cccc(NC(=O)C2CC2)c1,-14.0%,.,.,.,5.3%,.
CCN(CC)CCn1c(NCc2cc(OC)ccc2OC)nc2ccccc21,-5.1%,16.2%,?,-0.5%,0.0%,1.2
O=C(C1CCN(S(=O)(=O)Cc2ccccc2)CC1)N1CCN(c2cccc(C(F)(F)F)c2)CC1,-3.8%,.,.,.,-9.6%,.
SMILES,TrxR1 substrate,Gal4-VP16 FLuc,RORg inh,GALK inhibitor,rTrxR1 inhibitor,FBPA coupling cs
CC(=O)c1sc(NC(=O)CCS(=O)(=O)c2ccccc2)nc1C,-7.9%,?,12.6µM*,-0.6%,-24.7%,0.0
O=C(N/N=C/c1ccccc1O)C1CC(=O)N(c2ccc(F)cc2)C1 (stereo not drawn),0.1%,6.31µM*,2.82µM*,1.4%,0.5%,2.4
Cc1ccc(C(=O)NNC(=O)COc2ccc(Cl)cc2C)o1,1.0%,.,.,.,2.2%,.
COc1ccc(C2(c3ccc(OC(C)=O)cc3OC(C)=O)CC(c3ccccc3)NC(=S)N2)cc1 (stereo not drawn),0.2%,-4.1%,-43.8%,-0.6%,-14.5%,0.7
CC(C)c1ccccc1NC(=S)NCc1ccccc1F,6.3%[57.1 µM],?,?,-0.3%,7.7%[57.1 µM],-2.5
CCn1cc(C2=NC(CC(C)C)CO2)c2ccccc21 (stereo not drawn),4.8%,?,3.98µM*,-4.2%,16.8%,-3.2
COCc1cc(CN2CCCC2)c(O)c2ncccc12,5.7%[57.1 µM],8.91µM*,10µM*,?,?,-3.7
CC(C)CC1=NN(C(=O)c2ccco2)C(O)(C(F)(F)F)C1 (stereo not drawn),1.9%,14.1µM*,6.31µM*,1.7%,25.3%,5.4
Nc1ccc2c(c1)OC1(CCCC1)O2,3.3%,-4.2%,-42.0%,1.7%,-4.4%[57.1 µM],-4.0
CN(Cc1ccco1)C(=O)CCc1nc2sc3c(c2c(=O)[nH]1)CCCC3,-3.0%,.,.,-2.9%,17.8µM*,0.3
CCOc1ccccc1C(=O)N/N=C/c1cccc2cccnc12,5.7%[57.1 µM],?,5.01µM*,-3.2%,-4.2%,-8.4
Cc1cc(C)cc(NC(=S)N(C)C)c1,6.8%[57.1 µM],-20.8%,10µM*,0.0%,11.6%,4.3
Cc1ccccc1C(=O)NNC(=S)NC(=O)c1ccc(Cl)cc1Cl,4.5%,-1.4%,?,-0.6%,?,2.0
CCCCOc1ccc(NC(=S)Nc2cc(C)nc(SCCCC)n2)cc1,-3.1%,1µM*,1.41µM*,0.5%,-4.1%,-0.7
O=C(c1ccccn1)N1N=C2/C(=C/c3ccc(F)cc3)CCCC2C1c1ccc(F)cc1 (stereo not drawn),-3.2%,?,?,-2.1%,-6.4%,0.8
Cc1ccc(S(=O)(=O)N2CCCCC2)cc1NC(=O)Cn1cnnn1,-7.1%,14.2%,27.2%,-1.3%,-8.3%,0.6
Cc1cc(C)cc(C(=O)NC(=S)Nc2cccnc2)c1,4.1%,?,10µM*,6.1%,44.7µM*,.
Cn1c(=O)n(CCO)c(=O)c2c1nc(Br)n2Cc1ccccc1,-1.3%,3.0%,9.2%,0.9%,13.9%,0.3
Cc1ccc(-c2csc(N3CCN(c4cc5c(cc4Cl)nc(-c4ccncc4)n5CCN4CCCCC4)CC3)n2)cc1,-4.8%,-24.6%,8.91µM*,.,-5.7%,-0.6
O=C(c1ccc(COCC(F)(F)F)cc1)N1CCN(c2ccccn2)CC1,2.0%,?,19.8%,-1.6%,22.7%,-7.9
O=C(CN1C(=O)/C(=C2\SC(=S)N(C3CCS(=O)(=O)C3)C2=O)c2ccccc21)Nc1ccccc1 (stereo not drawn),-22.4%[57.1 µM],-20.9%,0.891µM*,-3.1%,14.1%[57.1 µM],0.0
COc1ccc(-c2nnc(NC(=O)c3ccccc3C)o2)cc1,0.9%,0.794µM*,0.631µM*,1.1%,-4.1%,-4.7
Cc1nc2cc(N3CCCCC3)c(NC(=O)c3ccncc3)cc2c(=O)n1Cc1ccc(Cl)cc1,.,-2.6%,21.1%,0.7%,.,3.0
